Measurements from ChEMBL document CHEMBL1157539, “Thousands of chemical starting points for antimalarial lead identification” (Nature, 2010).

What was measured:
Assay type in all cases: functional
Plasmodium falciparum [1] = assay: GSK_TCMDC: Inhibition of Plasmodium falciparum 3D7 in whole red blood cells, using parasite LDH activity as an index of growth. Test compounds present at 2uM
Plasmodium falciparum [2] = assay: GSK_TCMDC: Inhibition of Plasmodium falciparum Dd2 in whole red blood cells, using parasite LDH activity as an index of growth. Test compounds present at 2uM
HepG2 = assay: GSK_TCMDC: Percent inhibition of human HepG2 cell line. Test compounds present at 10uM.

SMILES	Inhibition (Plasmodium falciparum [1]) [%]	Inhibition (Plasmodium falciparum [2]) [%]	Inhibition (HepG2) [%]
CCCCC([C@@H](Cc1ccc2ccccc2c1)C(=O)N[C@H](C(=O)NC)C(C)(C)C)N(O)C=O (stereo partly drawn)	100	97	0
CS(=O)(=O)NCCCNCc1cccc(-c2cccc(-c3nc4cc(F)ccc4[nH]3)c2)c1.O=C(O)C(F)(F)F	100	5	4
FC(F)(F)c1cccc(CCNc2nccc(NCc3ccc(Cl)cc3Cl)n2)c1	97	59	8
O=C(/C=C/c1ccc(Cl)cc1Cl)NCCCCCN1CCC(c2c[nH]c3ccccc23)CC1	99	9	95
C=CCNc1cc(-c2ccccn2)nc(-c2ccccn2)n1	94	79	78
Cc1cccc2nc(-c3ccc(-c4ccc(NC(=O)Nc5ccc(F)c(F)c5F)cc4)s3)[nH]c12	100	99	58
CCCN1CCN(CCCCNc2c3ccccc3nc3ccccc23)CC1.Cl	100	0	34
O=C(NOCCCCOc1ccc(Cl)c(Cl)c1)c1ccccc1	98	1	2
O=c1cc(NCCCNCc2cccc(SC(F)(F)F)c2)[nH]c2ccccc12	100	94	0
CCn1c(Sc2ccc(C#N)c([N+](=O)[O-])c2)nnc1-c1cc(OC)cc(OC)c1	93	82	7
Cc1cc(NC(c2ccc(Cl)cc2)c2ccc3cccnc3c2O)no1 (stereo not drawn)	88	26	50
CCC[C@@H]([C@@H](CC(C)C)C(=O)N[C@@H](CCCCNC(=O)OCc1ccccc1)C(=O)Nc1ncccn1)N(O)C=O	100	98	3
CC(C)CC(=O)NC1CCN(Cc2c(-c3cccs3)nc3ccccc3c2C(=O)N[C@@H](C)C2CCCCC2)CC1	96	97	0
COc1ccc(C(=O)C2CC2CN(C)CC(O)c2cc(C)c(OC)cc2C)cc1.O=C(O)C(F)(F)F (stereo not drawn)	90	77	8
CN(C(=O)Nc1ccc(C(F)(F)F)cc1)C1CCN(CCCCCNC(=O)/C=C/c2ccc(Cl)c(Cl)c2)CC1	100	38	57
O=C(/C=C/c1c[nH]c2ccccc12)NCCCCCN1CCC(c2c[nH]c3ccccc23)CC1	96	0	20

SMILES	Inhibition (Plasmodium falciparum [1]) [%]	Inhibition (Plasmodium falciparum [2]) [%]	Inhibition (HepG2) [%]
Nc1nc(N)c2c(Cl)c(CNc3cccc(C(=O)O)c3)ccc2n1	93	97	69
COc1ccc(NC(=O)Nc2ccc(-c3ccccc3)cc2)cc1Cn1cnc(N2CCCNCC2)cc1=O.O=C(O)C(F)(F)F	100	38	24
COc1cc(-c2cc(-c3ccc(OCCN(C)C)cc3)[nH]c2-c2ccncc2)ccc1Cl.Cl	100	100	28
Cc1cccc2nc(-c3cccc(-c4cccc(C(=O)NCCc5cn(C)cn5)c4)c3)[nH]c12	100	78	12
COc1ccc2c(=NN=C(C)c3ccccn3)cc(C)[nH]c2c1	100	51	33
Cc1cc(N[C@@H](Cc2ccccc2)C(=O)NCCc2ccccc2)nc(NCc2ccccc2C)n1.O=C(O)C(F)(F)F	99	85	37
NC(=O)c1ccccc1OCC(=O)Nc1ccc(-c2cccc(-c3nc4cc(C(F)(F)F)ccc4[nH]3)c2)cc1	100	11	51
O=C(/C=C/c1ccc([N+](=O)[O-])cc1)N1CCC(CCN2CCC(c3c[nH]c4ccccc34)CC2)CC1	100	48	60
COc1nc2c(CCN3CC[C@H](NCc4cc(C#N)c5c(c4)OCCO5)[C@H](O)C3)ccnc2cc1F	95	41	18
COc1cc2[nH]c(-c3ccc(O)cc3)c(C)c(=O)c2c(OC)c1OC	100	94	1
CC(C(=O)N1CCCC1)N1CCN(S(=O)(=O)c2ccc(C(C)(C)C)cc2)CC1 (stereo not drawn)	98	86	4
O=C(Nc1cc(C(F)(F)F)cc(C(F)(F)F)c1)c1cc(Cl)ccc1O [IMD-0354]	90	98	84
Cc1noc(-c2ccc3c(c2)CCN(CCC2CCC(NC(=O)/C=C/c4cccc(Cl)c4)CC2)CC3)n1.Cl (stereo not drawn)	86	24	37
Cc1ccc(NC(=O)c2ccc(CN3CCCN(CC4CCCCC4)CC3)cc2)cc1C.O=C(O)C(F)(F)F	86	32	38
CC(C)c1ccc(NC(=O)c2ccc(CN3CCCN(Cc4cccc(Cl)c4)CC3)cc2)cc1.O=C(O)C(F)(F)F	90	12	45
